# Compound activity: PubChem BioAssay, several laboratories
# MBD2 DNA inh = inhibitors of human MBD2 binding to methylated oligonucleotide. inhibition, % at 4.4 µM. TR-FRET. AID 686964. 0.31% of 370,000 active. Q9UBB5; in the data active = inhibition above about 13%
# Target sequence (Q9UBB5 whole entry, looked up): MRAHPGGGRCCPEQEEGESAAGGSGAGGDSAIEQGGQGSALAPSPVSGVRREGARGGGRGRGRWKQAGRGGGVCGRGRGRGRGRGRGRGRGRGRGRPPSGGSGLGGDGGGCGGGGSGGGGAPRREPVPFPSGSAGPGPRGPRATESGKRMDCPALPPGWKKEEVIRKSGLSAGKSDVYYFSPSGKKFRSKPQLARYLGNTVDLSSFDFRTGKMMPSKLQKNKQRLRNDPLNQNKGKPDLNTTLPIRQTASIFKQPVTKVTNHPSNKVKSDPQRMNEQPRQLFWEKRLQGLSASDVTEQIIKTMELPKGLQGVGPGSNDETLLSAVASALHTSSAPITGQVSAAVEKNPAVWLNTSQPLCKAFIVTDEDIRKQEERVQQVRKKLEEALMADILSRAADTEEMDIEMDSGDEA
# UHRF1 binding = blocks human UHRF1 binding to methylated DNA; Q96T88; UHRF1 binding to methylated oligo, TR-FRET; inhibition, % at 4.4 µM; 0.75% of 370,000 active; in the data active = inhibition above about 21%;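 also: UHRF1 SRA domain binding a hemimethylated CpG hairpin DNA probe; 0% = median of test compound wells and 100% = reference inhibitor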
# DNMT1 block = inhibitors of human DNMT1. DNMT1 molecular beacon, Hinp1I cleavage, fluorescence. 0.83% of 360,000 active. P26358. inhibition (reported as % activation of signal), % at 10 µM. AID 588458; in the data active = inhibition above about 50%
# PG9 binder = PG9 antibody binding by small molecule; 0.43% of 360,000 active; inhibition, % at 6.7 µM; AID 624416; TR-FRET gp120-PG9 antibody binding; in the data active = inhibition above about 8.5%
# rCAG RNA binder = r(CAG) repeat RNA binding. TO-PRO-1 dye displacement fluorescence. inhibition, % at 3 µM. 1.3% of 370,000 active. AID 651821;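 active = inhibition above the plate cutoff, the mean of all test compounds on that plate plus 3 SD, cut at about 35% in these data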;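 also: 0% = DMSO alone and 100% = 100 µM mitoxantrone as full dye displacement; higher means more dye released from RNA so lower well fluorescence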
# LEDGF integ inh = blocks HIV-1 LEDGF/p75-dependent DNA integration; 0.64% of 370,000 active; inhibition, % at 3.7 µM; TR-FRET IN-LEDGF/p75 DNA integration, Eu/Cy5; AID 743269;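 active = inhibition above the screen-wide mean plus 3 SD, cut at about 13% in these data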;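 also: signal is the Cy5 over europium emission ratio at 671 and 618 nm; 0% = plate median of compound wells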
# rCAG binder conf = r(CAG) RNA repeat binding, confirmation; TO-PRO-1 dye displacement fluorescence; inhibition, % at 3 µM; shares compounds with rCAG RNA binder; 70% of 4,300 active;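 active = inhibition above a per-plate cutoff, the mean inhibition of sample wells plus 3 SD, cut at about 35% in these data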;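 also: loss of TO-PRO-1 fluorescence as compound displaces dye from 1x1 AA loop RNA; 0% = DMSO only wells and 100% = 100 µM mitoxantrone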
# dCAG dye counter = disrupts DNA CAG TO-PRO-1 complex, flagging rCAG hits | AID 652068 | inhibition, % at 3 µM | shares compounds with rCAG RNA binder | 94% of 4,300 active | d(CAG) DNA oligo TO-PRO-1 dye displacement, fluorescence;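 active = inhibition above its plate's cutoff, the mean test-well inhibition plus 3 SD, cut at about 4.8% in these data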;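 also: 0% = DNA dye mix with DMSO and 100% = 100 µM mitoxantrone; hits displace the dye from DNA and so lower well fluorescence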
# dCAG dye DR = DNA CAG dye complex inhibition, dose response counter-screen; shares compounds with rCAG RNA binder; DNA CAG/GTC duplex TO-PRO-1 dye displacement fluorescence; IC50, µM; 20% of 250 active; in the data active = IC50 below about 10 µM
# Active calls of the source: *; i = inactive; . = no result shown. In the library only some 3.5% were active in any assay of this set; here they are far more common.
SMILES,MBD2 DNA inh,UHRF1 binding,DNMT1 block,PG9 binder,rCAG RNA binder,LEDGF integ inh,rCAG binder conf,dCAG dye counter,others
O=S(=O)(Nc1nc2ccc(S(=O)(=O)N3CCCCC3)cc2s1)c1ccccc1,-5,-2,-4,-2,72*,2,65*,28*,
Cc1noc(NS(=O)(=O)c2ccc(NC(=O)c3cc(F)c(F)c(F)c3F)cc2)c1C,-2,1,0,0,18,-1,.,.,
CCc1nnc(NS(=O)(=O)c2ccc(NC(=S)NC(=O)/C=C/c3ccccc3)cc2)s1,1,-3,-1,0,87*,3,85*,50*,
CCC(Sc1nc2ccsc2c(=O)n1Cc1ccc(C(=O)O)cc1)C(=O)Nc1ccc(C)c(Cl)c1 (stereo unspecified),-5,0,0,2,74*,3,79*,49*,
CN(C)c1ccc(-c2noc(C3CCN(S(=O)(=O)c4cccc(C(=O)O)c4)CC3)n2)cc1,-2,1,-1,-4,65*,-3,68*,32*,
CC(Oc1ccc(Br)cc1)C(=O)Nc1ccc(S(=O)(=O)Nc2nccs2)cc1 (stereo unspecified),4,0,0,-1,52*,2,34,9.4*,
O=C1CCCCC(=O)[C@H](O)C[C@H](COCc2ccccc2)O1,-6,-1,.,-1,0,6,.,.,
O=C(COC(=O)Cc1c[nH]c2ccccc12)NC1CCS(=O)(=O)C1 (stereo unspecified),4,-3,2,2,1,-1,.,.,
Cc1nn(-c2cccc(C(F)(F)F)c2)c(Cl)c1/C=N/Nc1cccc(C(=O)O)c1,-3,-1,-3,-1,44*,0,57*,19*,
COc1cc(/C=C2\SC(=S)N(C(C(=O)O)c3ccccc3)C2=O)ccc1O (stereo unspecified),-8,-12,-3,-2,43*,-4,33,8.5*,
O=C(C1=C(O)C(=O)N(CCN2CCOCC2)C1c1ccc(Br)cc1)c1cc2ccccc2o1 (stereo unspecified),0,-7,-3,6,20,2,.,.,
Cc1cc(/C=C2\C(=N)N3N=C(c4ccco4)SC3=NC2=O)c(C)n1Cc1ccccc1,1,0,22,-2,59*,1,69*,30*,dCAG dye DR=i
CN(Cc1ccc(F)cc1)S(=O)(=O)c1nnc(NC(=O)c2ccccc2Br)s1,3,0,-4,0,68*,-9,48*,14*,
O=c1nc(Nc2cccc(Cl)c2)oc2cc(Cl)oc(=O)c12,-9,-5,-7,-1,44*,4,56*,16*,dCAG dye DR=8.5*
C#CCN1CC(N(C)CCOC(=O)CC2C=CCC2)CS1(=O)=O (stereo unspecified),-3,0,.,.,1,-1,.,.,
NC(=O)CC(NC(=O)Cc1cccc2ccccc12)c1ccc(NCC2CC2)c([N+](=O)[O-])c1 (stereo unspecified),6,1,32,0,3,0,.,.,
CN(CCO)c1cccc2c1S(=O)(=O)N(Cc1cn(Cc3cccc(F)c3)nn1)Cc1ccccc1O2,0,2,.,.,5,-1,.,.,
CC(C)C[C@H]1COc2cccc(F)c2S(=O)(=O)N1Cc1cn(Cc2ccc(C(F)(F)F)cc2)nn1,-3,0,.,.,0,-4,.,.,
CC(=O)c1ccc(NC(=O)NC2CCCCN(Cc3cccc(Cl)c3)C2=O)cc1 (stereo unspecified),-7,4,.,.,5,7,.,.,
CCOc1cc(NC(=S)NCC2CCCO2)c(OCC)cc1NC(=O)c1ccc(OC)cc1 (stereo unspecified),-1,0,2,-2,0,-4,.,.,
Cn1c(NC(=O)c2ccccc2)cc(=O)n(C)c1=O,-5,2,5,-1,-1,3,.,.,
COc1ccccc1CN(C)C(=O)c1cc(S(=O)(=O)N2CCCCCC2)ccc1OC,-1,1,2,1,-1,-2,.,.,
CC(=O)C1=C(O)C2(C)c3c(O)c(C)c(O)c(C(C)=O)c3OC2CC1=O (stereo unspecified),2,5,-14,1,76*,4,52*,18*,
Cc1sc(-n2c(C)cc(/C=C3\SC(=S)NC3=O)c2C)c(C#N)c1C,-4,-5,16,0,69*,2,76*,35*,
COc1ccc2c(=O)cc(CO)oc2c1,-1,0,-3,3,9,0,.,.,
SMILES,MBD2 DNA inh,UHRF1 binding,DNMT1 block,PG9 binder,rCAG RNA binder,LEDGF integ inh,rCAG binder conf,dCAG dye counter,others
CCCS(=O)(=O)NC(=O)C1(C)CCCN(C(=O)c2ccncc2)C1 (stereo unspecified),-1,1,1,1,2,3,.,.,
CC(C)(C)NC(=O)C(c1ccnc2ccccc12)n1c(=O)c(-c2ccco2)nc2ccccc21 (stereo unspecified),-5,-3,.,2,36*,3,19,15*,
Cc1cc(C=C2C(=O)c3ccccc3C2=O)c(C)n1-c1cccc(C(=O)O)c1,-4,-7,4,-1,56*,2,51*,15*,
CC1CCN(S(=O)(=O)c2cc(C(=O)N3CCN(c4ccccc4)CC3)ccc2Br)CC1,-2,4,1,0,11,3,.,.,
NS(=O)(=O)c1ccc(Nc2nc3ccccc3nc2NS(=O)(=O)c2cccc([N+](=O)[O-])c2)cc1,2,-1,-35,-1,94*,-4,88*,62*,
O=C(NC(=S)Nc1cc(Cl)ccc1Cl)c1ccco1,-2,2,11,-1,2,3,.,.,
CC(=O)Nc1cc(-c2ccc(F)cc2)cn2c(-c3ccc(S(C)(=O)=O)cc3)cnc12,-1,-4,-6,-1,8,1,.,.,
O=C(O)c1cnc(-c2ccccc2)nc1-c1ccccc1,3,-1,0,1,1,1,.,.,
COC(=O)C1=C(C)N(Cc2ccccc2C(F)(F)F)C(=NCc2ccc(C(F)(F)F)cc2)NC1c1ccccc1 (stereo unspecified),0,1,.,-1,2,-6,.,.,
CC(C)Oc1ccc(C(=O)N/N=C/c2ccc(-c3ccc(S(=O)(=O)Nc4ncccn4)cc3)o2)cc1,3,8,20,-2,54*,2,65*,22*,
CCCn1nc([N+](=O)[O-])c(C(C#N)c2nc3ccccc3s2)c(Cl)c1=O (stereo unspecified),-1,-3,-8,-3,88*,-1,83*,46*,
O=C(N/N=C/c1cc([N+](=O)[O-])ccc1O)NC12CC3CC(CC(C3)C1)C2,8,2,-3,-1,63*,3,36*,9.5*,
O=C(NCc1cccnc1)c1cc(C2CCCN(S(=O)(=O)c3cccs3)C2)on1 (stereo unspecified),9,1,7,0,1,-2,.,.,
